In PubChem BioAssay AID720647 (Broad Institute, 2013):
Among all 380,000 compounds or so, about 1,300 (0.34%) were called active. The entries come from a sample that favours actives as a whole. A number with no mark means an inactive call.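 Rule for the calls: active = drop in luminescence signal, shown as inhibition above about 50% in the replicate tests (limit read from the data, passing the limit was not always enough); inconclusive = probably only some replicates passing the limit; inactive = the rest.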

System: Drosophila bursicon receptor LGR2 (rickets)
Assay: LGR2 cAMP reporter signal reduction – cell-based, HEK293, CRE-luciferase reporter, bursicon stimulation, primary screen (AID 720647);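 note: agonist challenge used bursicon conditioned medium at about half maximal strength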
Conditions: bursicon-stimulated, 4 h, at 9.99 µM, hits give high values

SMILES | inhibition
CCOc1ccc(-c2cc(C)[n+](CCN(CC)CC)c(-c3ccc(OCC)cc3)c2)cc1 | 60.4% (active)
CS(=O)(=O)N1CCC2CCNC2C1 (stereo not given) | -1.04%
COc1cccc(-c2nc3ccc(N4CCN(C)CC4)cc3[nH]2)c1 | 88.7% (active)
C/C=C/c1ccc(C2[C@@H]3CN(Cc4cncnc4)C[C@H]2N3)cc1 (stereo not given in full) | -8.19%
CCN(CC)C(=O)[C@@H]1C=C2c3cccc4[nH]c(Br)c(c34)C[C@H]2N(C)C1 | 9.95%
COC(=O)[C@@H]1[C@@H](CO)[C@@H]2Cn3c(ccc(-c4ccc(F)cc4)c3=O)[C@H]1N2C(C)=O | -7.85%
C[C@]12CC[C@H](O)C[C@H]1CC[C@@H]1C2CC[C@]2(C)[C@@H](C3=CC(=O)OC3)[C@@H](O)C[C@]12O (stereo not given in full) | 75.1% (active)
Cc1cc(N2CCNC[C@@H]2C)ccc1N1CC[C@H](O)C1 | -14.4%
O=C(Cc1ccccn1)N1CCCCN2[C@@H](CO)[C@@H](c3ccc(C#Cc4ccccc4)cc3)[C@@H]2C1 | -13.4%
COc1cccc(-c2ccc([C@H]3[C@H]4CN(C(=O)Cc5ccncc5)CCCCN4[C@H]3CO)cc2)c1 | -6.52%
CN1CCN(c2cc(N3CCNCC3)ccc2[N+](=O)[O-])CC1 | 1.9%
COC1C(O)C(C)OC(OC2CCC3(C=O)C(CCC4C3CCC3(C)C(C5=CC(=O)OC5)CCC43O)C2)C1O (stereo not given) | 83.8% (active)
O=S(=O)(c1ccccc1)N1CCC2CCNC2C1 (stereo not given) | 8.51%
COC(=O)[C@@H]1[C@@H](CO)[C@@H]2Cn3c(ccc(-c4cccc(C(=O)N(C)C)c4)c3=O)[C@H]1N2C(=O)NC(C)C | 31.6%
CCC(C)(O)C(=O)OC1C(=O)OC2CC3C(C)=CC(=O)C(O)C3(C)C3C4(O)OCC23C1C(C)C4O (stereo not given) | 101% (active)
C[C@]12CCC3C(CC[C@H]4C[C@@H](O)CC[C@]34C)C1C[C@@H](O)[C@H]2O (stereo not given in full) | 21.8%
O=C(Cc1ccncc1)N1CCCCN2[C@@H](CO)[C@H](c3ccc(C#CC4(O)CCCC4)cc3)[C@@H]2C1 | -0.939%
COc1ccc(C#Cc2ccc([C@H]3[C@H](CO)N4CCCCN(C(=O)Cc5ccccc5)C[C@@H]34)cc2)cc1 | 10.8%
O=C(Cc1ccccn1)N1CCCCN2[C@H](C1)[C@H](c1ccc(-c3ccccc3F)cc1)[C@@H]2CO | 20.2%
O=C(Cc1ccccc1)N1CCCCN2[C@H](CO)[C@H](c3ccc(C#Cc4ccccc4)cc3)[C@H]2C1 | 0.501%
CCC(C)NC1(c2ccccc2)CCCCC1 (stereo not given) | -0.048%
COC(=O)[C@H]1[C@H](CO)[C@H]2Cn3c(cccc3=O)[C@H]2N1CC1CC1 | 26.9%
C[C@]12CCC3C(CC[C@H]4C[C@@H](O)CC[C@]34C)C1CC[C@@H]2O (stereo not given in full) | 4.33%
Clc1ccc([C@@H]2CC3CCC2N3)cn1 (stereo not given in full) | 7.28%
COc1ccc2c(c1)[C@@]13CCCCC1[C@@H](C2)NCC3 (stereo not given in full) | 15.4%
